According to PubChem BioAssay AID1159580 (chemical genetic matrix, 2015):
Where “and” joins values, the source holds several entries; their conditions need not be identical. Identical values can stand only once. About 2,000 (36%) of roughly 5,500 compounds were called active. About 18% were inconclusive and are not listed. Cut-off read from the data, not from the text of the source: active = normalized growth mostly below about 0.91 (no sharp cut-off); inconclusive = no clear call, values can overlap the other calls; inactive = mostly above about 0.92. This is one part of the list.

Test: chemical genetic growth profiling, strain panel (AID 1159580);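 note: tested at 20 µM; growth read once vehicle control cultures reached saturation at 30 °C; 1 = growth at the plate median or of vehicle wells; lower values mean less growth of the strain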
Details: S. cerevisiae deletion strains, growth OD

Measured: normalized growth

NCCS
inactive: locus YAL013W, strain DEP1, active compounds read low 1 | locus YAL021C, strain ccr4, active compounds read low 0.977 | locus YAL026C, strain drs2, active compounds read low 0.99 | locus YAL030W, strain snc1, active compounds read low 1.01 | locus YAL040C, strain CLN3, active compounds read low 0.985 | locus YBL061C, strain skt5, active compounds read low 0.988 | locus YBR009C, strain hhf1, active compounds read low 0.988 | locus YBR021W, strain FUR4, active compounds read low 1 | locus YBR023C, strain chs3, active compounds read low 0.987 | locus YBR171W, strain sec66, active compounds read low 0.998 | locus YBR229C, strain ROT2, active compounds read low 1.01 | locus YBR231C, strain swc5, active compounds read low 0.991 | locus YBR279W, strain paf1, active compounds read low 1 | locus YCL011C, strain gbp2, active compounds read low 0.982 | locus YCL016C, strain dcc1, active compounds read low 0.976 | locus YCL029C, strain bik1, active compounds read low 1.02 | locus YCL061C, strain MRC1 (second series), active compounds read low 1.01 | locus YCL061C, strain MRC1, active compounds read low 1 | locus YCL069W, strain vba3, active compounds read low 0.992 | locus YCR088W, strain abp1, active compounds read low 0.994 | locus YDL005C, strain med2, active compounds read low 0.981 | locus YDL035C, strain GPR1, active compounds read low 1.02 | locus YDL040C, strain nat1, active compounds read low 0.992 | locus YDL074C, strain BRE1, active compounds read low 1.02 | locus YDL101C, strain DUN1, active compounds read low 1.01 | locus YDL134C, strain PPH21, active compounds read low 1.02 | locus YDL185W, strain tfp1, active compounds read low 1 | locus YDL192W, strain arf1, active compounds read low 1.01 | locus YDR001C, strain nth1, active compounds read low 0.997 | locus YDR069C, strain doa4, active compounds read low 0.988 | locus YDR101C, strain arx1, active compounds read low 1 | locus YDR137W, strain rgp1, active compounds read low 1 | locus YDR150W, strain NUM1, active compounds read low 1.01 | locus YDR159W, strain sac3, active compounds read low 0.986 | locus YDR162C, strain NBP2, active compounds read low 1.01 | locus YDR195W, strain ref2 0.923 | locus YDR297W, strain sur2, active compounds read low 0.999 | locus YDR318W, strain mcm21, active compounds read low 1.01 | locus YDR334W, strain swr1, active compounds read low 0.972 | locus YDR335W, strain msn5, active compounds read low 0.991 | locus YDR363W, strain ESC2, active compounds read low 1.03 | locus YDR388W, active compounds read low 1.01 | locus YDR392W, strain spt3, active compounds read low 0.969 | locus YDR502C, strain sam2, active compounds read low 1.01 | locus YEL003W, strain gim4, active compounds read low 0.986 | locus YEL037C, strain rad23, active compounds read low 0.983 | locus YEL061C, strain CIN8 (second series), active compounds read low 0.976 | locus YEL061C, strain CIN8, active compounds read low 1.01 | locus YER002W, strain NOP16, active compounds read low 0.992 | locus YER015W, strain faa2, active compounds read low 0.995 | locus YER016W, strain bim1, active compounds read low 1 | locus YER110C, active compounds read low 1.02 | locus YER111C, strain swi4, active compounds read low 0.986 | locus YER155C, strain BEM2 (second series), active compounds read low 0.982 | locus YER155C, strain BEM2, active compounds read low 1.01 | locus YER167W, strain BCK2, active compounds read low 1.02 | locus YFR010W, strain ubp6, active compounds read low 0.981 | locus YGL078C, strain dbp3, active compounds read low 1.02 | locus YGL086W, strain mad1, active compounds read low 1.01 | locus YGL167C, strain pmr1, active compounds read low 0.982 | locus YGL173C, strain kem1, active compounds read low 0.986 | locus YGL227W, strain vid30, active compounds read low 0.984 | locus YGL240W, strain doc1, active compounds read low 0.976 | locus YGL248W, strain PDE1, active compounds read low 1.01 | locus YGL253W, strain hxk2, active compounds read low 0.979 | locus YGR078C, strain PAC10, active compounds read low 1.02 | locus YGR135W, strain pre9, active compounds read low 1.02 | locus YGR229C, strain SMI1, active compounds read low 1.01 | locus YGR252W, strain gcn5, active compounds read low 1.04 | locus YHR013C, strain ard1, active compounds read low 0.972 | locus YHR027C, strain rpn1, active compounds read low 0.985 | locus YHR030C, strain SLT2, active compounds read low 1.02 and 1.03 | locus YHR079C, strain IRE1 (second series), active compounds read low 1.02 | locus YHR079C, strain IRE1, active compounds read low 1.04 | locus YHR094C, strain hxt1, active compounds read low 1.01 | locus YHR129C, strain ARP1, active compounds read low 1.01 | locus YHR142W, strain chs7, active compounds read low 0.984 | locus YHR200W, strain rpn10, active compounds read low 1.02 | locus YIL066C, strain RNR3, active compounds read low 1.02 | locus YIL073C, strain SPO22, active compounds read low 1.02 | locus YIL125W, strain kgd1, active compounds read low 1.01 | locus YIR030C, strain dcg1, active compounds read low 1.03 | locus YJL092W, strain hpr5, active compounds read low 0.997 | locus YJL095W, strain BCK1 (second series), active compounds read low 0.996 | locus YJL095W, strain BCK1, active compounds read low 1.01 and 1.02 | locus YJL115W, strain asf1, active compounds read low 0.966 | locus YJL129C, strain trk1, active compounds read low 0.995 | locus YJL134W, strain LCB3, active compounds read low 1.01 | locus YJL154C, strain vps35, active compounds read low 0.988 | locus YJL164C, strain tpk1, active compounds read low 0.99 | locus YJL166W, strain qcr8, active compounds read low 1 | locus YJL168C, strain set2, active compounds read low 1.02 | locus YJL187C, strain SWE1 (second series), active compounds read low 1.01 | locus YJL187C, strain SWE1, active compounds read low 0.992 | locus YJR043C, strain POL32, active compounds read low 1.01 | locus YJR066W, strain TOR1, active compounds read low 0.998
